Compound activity (PubChem)
CYP2C19 act = cytochrome P450 2C19 (human) activation. P33261. recombinant CYP2C19, luciferin-H EGE luminescence; hits give high values; 0 = fully inhibited enzyme, 1 = untreated enzyme. activation factor at 5 µM. 96,000 tested, under 10 active. AID 1025;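 active means activation factor of at least 2 at 5 µM in the primary screen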;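 further: 0 = wells with 2.5 mM tranylcypromine and 1 = vehicle-only wells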
CYP2C9 inh = human CYP2C9 inhibition. CYP2C9 Supersomes, luciferin-H conversion, luminescence. P11712. inhibition, % at 5 µM. AID 777. actives 20% (n = 96,000);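 active means blocking of liver enzyme CYP2C9 beyond about 50% at 5 µM, limit read from the data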
Target sequence (P11712 whole entry, looked up): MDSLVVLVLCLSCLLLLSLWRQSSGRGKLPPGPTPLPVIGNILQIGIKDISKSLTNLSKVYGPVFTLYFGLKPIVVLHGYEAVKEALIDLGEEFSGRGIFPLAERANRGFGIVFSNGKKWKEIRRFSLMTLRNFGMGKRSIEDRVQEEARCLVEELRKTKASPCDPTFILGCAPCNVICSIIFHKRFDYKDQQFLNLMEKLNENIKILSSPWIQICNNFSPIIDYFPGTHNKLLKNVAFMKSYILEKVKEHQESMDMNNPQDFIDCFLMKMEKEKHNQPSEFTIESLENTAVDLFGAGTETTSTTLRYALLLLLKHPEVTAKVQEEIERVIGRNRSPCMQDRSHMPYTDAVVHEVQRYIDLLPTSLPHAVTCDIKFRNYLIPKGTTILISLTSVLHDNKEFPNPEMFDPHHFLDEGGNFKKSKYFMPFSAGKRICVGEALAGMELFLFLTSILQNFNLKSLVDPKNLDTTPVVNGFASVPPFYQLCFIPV
Cav32 inh = blocks human Cav3.2 T-type calcium channel. B-score at 10 µM. Cav3.2-expressing cells, Fluo-4 calcium fluorescence FDSS; hits give low values. actives 4% (n = 100,000). AID 449739. O95180;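 active means single-dose well whose peak fluorescence ratio is a statistical outlier from its plate by either plate-standardised score or position-corrected B-score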
CYP2C19 inh = inhibitors of human CYP2C19; actives 21% (n = 96,000); CYP2C19 Supersomes, luciferin-H EGE luminescence, 30 min; inhibition, % at 5 µM; P33261; AID 778;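 active means CYP2C19 inhibition above a set limit at 5 µM in the primary screen, cut at about 50% in these data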;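 further: plate controls were negative control wells for no effect and 2.5 mM tranylcypromine positive control for full effect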
CYP2C9 activ = CYP2C9 (human) activation; recombinant CYP2C9, luciferin-H conversion, luminescence; hits give high values; factor 1 = untreated enzyme, 0 = blocked; P11712; actives 1.4% (n = 96,000); activation factor at 5 µM;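 active means activation factor of 2 or more for CYP2C9 at a 5 µM dose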;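 further: 0 = sulfaphenazole-blocked wells and 1 = vehicle-only wells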
An asterisk follows results filed as active; / = no result shown. Hits are enriched below; roughly 27% of the tested compounds scored in any of these assays.

SMILES | CYP2C19 act | CYP2C9 inh | Cav32 inh | CYP2C19 inh | CYP2C9 activ
CCCCCCC(=O)NC(Nc1ccc(S(N)(=O)=O)cc1)C(Cl)(Cl)Cl (stereo unspecified) | 0.9 | 53* | -1.5 | 10 | 0.5
Cc1cccc(OCc2nc(-c3nonc3N)no2)c1C | 0.3 | 28 | -0.93 | 66* | 0.7
CCOC(=O)CNC(=O)CSc1nnc(-c2ccco2)n1Cc1ccco1 | 0.9 | 6 | -0.94 | 13 | 0.9
O=C(c1ccco1)N1CCN(c2nc(C3CC3)nc3sc4c(c23)CCCC4)CC1 | 0.6 | 70* | -3.2 | 36 | 0.3
CC(=O)c1c(C)n(CCO)c2ccc(O)cc12 | 1 | -15 | 0.00078 | 4 | 1.1
CCc1c(C(=O)NC2CCCC2)csc1C | 0.9 | 2 | -2.6 | 13 | 1
O=C(c1cccs1)N1CCN=C1SCc1cccnc1 | 0.4 | 25 | 1.6 | 55* | 0.7
O=CN(/C=C1\Sc2ccccc2C1=O)Cc1ccccc1 | 1 | 56* | -1.4 | -2 | 0.4
Cn1c(=O)c(=O)n(C)c2cc(S(=O)(=O)N3CCCCC3)ccc21 | 1.2 | -18 | 0.63 | -21 | 1.2
COC(=O)CNC(c1ccccc1)c1cc(Br)ccc1NC(=O)OCc1ccccc1 (stereo unspecified) | 0.6 | 74* | -9.4* | 43 | 0.3
O=C(c1ccc(C23CC4CC(CC(C4)C2)C3)o1)N1CCOCC1 | 1 | -6 | -2 | 5 | 1.1
c1ccc2c(c1)ncn2-c1ncnc2sc3c(c12)CCCC3 | 0.3 | 32 | -1.3 | 70* | 0.7
CCCCC(=O)NC(N1CCCCC1)C(Cl)(Cl)Cl (stereo unspecified) | 0.4 | 18 | -2.6 | 59* | 0.8
Cc1cccc(C)c1NC(=O)CSc1nnc(-c2ccoc2C)n1CCc1ccccc1 | 0.3 | 68* | -1.4 | 70* | 0.3
CCCCOC(=O)C1=C(C)Nc2ncnn2C1c1cc(OC)c(OC)cc1OC (stereo unspecified) | 1 | 38 | 0.52 | -3 | 0.6
O=C(NCC(=O)N(c1ccccc1)C(C(=O)NCC1CCCO1)c1ccccc1)c1ccco1 (stereo unspecified) | 0.9 | -18 | -0.077 | 14 | 1.2
Cc1cc(Cl)ccc1Oc1cccc(C(=O)/C(C#N)=C/N(C)C)c1 | 0.3 | 23 | -0.12 | 70* | 0.8
COCCn1c(SCC(=O)Nc2ccc3c(c2)OCCO3)nnc1-c1c[nH]c2ccccc12 | 0.7 | 58* | -0.066 | 32 | 0.4
O=C(/C(=C/c1ccc(Cl)cc1)c1nc2ccccc2[nH]1)c1ccccc1 | 0.9 | 15 | 0.92 | 11 | 0.9
CCOC(=O)CCCNC(=O)COC(=O)c1cccc(C)c1O | 0.3 | 47 | -1.1 | 67* | 0.5
Cc1ccc(C)c(NC(=O)CN(C)S(=O)(=O)c2ccccc2)c1 | 0.6 | -38 | 0.58 | 38 | 1.4
NS(=O)(=O)c1ccc(CCNC(=O)C2CCCCN2S(=O)(=O)c2ccccc2)cc1 (stereo unspecified) | 0.9 | 66* | 0.051 | 13 | 0.3
CCCCNC(=O)c1ccc2nc(-c3ccco3)c(-c3ccco3)nc2c1 | 1 | 31 | / | 4 | 0.7
Cc1ccc(C(=O)CSc2nnc(-c3ccco3)n2Cc2ccccc2)cc1 | 0.4 | 62* | -3.2 | 58* | 0.4
CC1CN(c2nc3c(c(=O)n(Cc4ccc(Cl)cc4)c(=O)n3C)n2C)CC(C)O1 (stereo unspecified) | 0.9 | 14 | -0.8 | 13 | 0.9
SMILES | CYP2C19 act | CYP2C9 inh | Cav32 inh | CYP2C19 inh | CYP2C9 activ
Cc1cc(C)c(S(=O)(=O)c2ccccc2)c(OC(=O)c2cc(F)c(F)cc2Cl)n1 | 1 | 7 | 0.056 | 3 | 0.9
COc1ccc(C)cc1NC(=O)c1ccoc1C | 1 | -22 | -0.13 | 2 | 1.2
CCCCNC(=O)c1onc(CSc2ccccc2CC)c1C(=O)O | 0.8 | 72* | -0.89 | 16 | 0.3
CN(C)C(/C=C/Nc1ccc(C#N)cc1)=C(C#N)C#N | 0.4 | 25 | 0.0021 | 58* | 0.8
Fc1cccc(Cl)c1Cn1nnc2c(-n3ccnc3)ncnc21 | 0.1 | 66* | 0.56 | 95* | 0.3
CCCn1cc(S(=O)(=O)CC(=O)N2CCc3ccccc32)c2ccccc21 | 0.1 | 79* | -2.1 | 87* | 0.2
CCN(CC)c1cc(CS(=O)c2ccccc2)nc(-c2ccccc2)n1 (stereo unspecified) | / | / | -1.8 | / | /
CCOC(=O)c1cc2c(C)n(-c3ccc(C)cc3)c(C)c2ccc1=O | 0.6 | 59* | -7.4* | 39 | 0.4
CC1(c2ccc3c(c2)OCO3)NC(=O)N(CC(=O)NCCC2=CCCCC2)C1=O (stereo unspecified) | 0.9 | 19 | -0.52 | 9 | 0.8
COc1ccc(Cl)cc1NC(=O)N1CCN(CCc2ccccc2)CC1 | 0.3 | -130 | 0.0053 | 73* | 2.3*
CCc1nnc(NC(=O)c2nc3nc(C)cc(C)n3n2)s1 | 1.1 | -6 | / | -10 | 1.1
O=C(OC(C(=O)NCc1ccc2c(c1)OCO2)c1ccccc1F)c1ccco1 (stereo unspecified) | 0.5 | 67* | -0.23 | 46 | 0.3
CCOc1ccc(CC(=O)NCc2ccc3c(c2)cc(C)n3C)cc1 | / | / | -8.1* | / | /
CCn1c(NC(=O)c2ccco2)c(-c2ccccc2Cl)c(=O)c2ccccc21 | 1 | 6 | -0.23 | -1 | 0.9
Cc1ccccc1NC(=O)CC1S/C(=N/c2nccs2)N(C)C1=O (stereo unspecified) | 0.1 | 98* | -0.32 | 90* | 0
Cc1c(C(=O)NCc2ccccc2)c(-c2ccccc2)nn1-c1ccccc1 | 0.6 | 34 | 1.1 | 43 | 0.7
C=C(C)CSc1nnc(-c2cccc(S(=O)(=O)N(C)C)c2)n1-c1cc(OC)ccc1OC | 0.1 | 85* | -3.2 | 86* | 0.2
COc1ccc(S(=O)(=O)N2CCN(C(=O)NCc3ccccc3)CC2)cc1 | 1 | -6 | 0.22 | -3 | 1.1
Cc1cc(/C=N\O)c(C)n1-c1ccncc1 | 0.9 | -14 | / | 14 | 1.1
O=C1CC(c2ccc(F)cc2)CC(O)=C1C1NCCc2ccccc21 (stereo unspecified) | 1.1 | 2 | 0.18 | -7 | 1
Cc1ccccc1NC(=O)C(=O)NCCc1c[nH]c2ccccc12 | / | / | -1 | / | /
COc1cccc(C(=O)Nc2nc3c(c(=O)[nH]2)CCCC3)c1 | 0.7 | 43 | 0.11 | 28 | 0.6
COc1ccc(CNC(=O)CN2C(=O)C3CCCN3c3ncc(Cl)cc32)cc1 (stereo unspecified) | 0.2 | 52* | -1.7 | 82* | 0.5
COC(=O)c1ccc2c(=O)sc(N3CCC(C(N)=O)CC3)nc2c1 | 0.9 | 25 | / | 6 | 0.8
Cc1ccc(Sc2c(C)[nH]n(C(C)(C)C)c2=O)cc1 | 0.1 | 87* | 1.2 | 88* | 0.1
CC(c1ccccc1)C1CC(=O)N(Cc2ccco2)C1=O (stereo unspecified) | 0.1 | 34 | 0.18 | 91* | 0.7
O=C1OCCC1S(=O)(=O)c1ccc2ccccc2c1 (stereo unspecified) | 0.7 | -402 | 0.36 | 32 | 5*
